Bioassay records deposited in PubChem by National Center for Advancing Translational Sciences (NCATS).
In the library only some 12% were active in any assay of this set; here they are far more common.
FMDV antiviral: High Throughput Screening for Foot and Mouth Disease Virus Antivirals; FMDV antiviral cell-based qHTS; Potency, µM (series often up to 57.9 µM), for the others: at the highest dose activity change, negative = inhibition, actives largely listed as inhibitors; actives 1.2% (n = 410,000); AID 1159524, 2015; calls by dose curve; tested in HEK293T cells; also: read-out not given here; potency is read from the fitted curve at half-maximal effect; % is scaled to controls: 0 for no effect and ±100 for the full control effect; nearly all actives have a fitted effect of over 45% in size
Sm TGR inh: qHTS Assay for the Inhibitors of Schistosoma Mansoni Peroxiredoxins; AID 485364, 2010; actives 3% (n = 360,000); purified TGR, DTNB reduction, TNB absorbance 405 nm; Potency, µM (series often up to 114 µM), inactives show at the top dose activity change, negative = inhibition, usual class: inhibitors; Schistosoma mansoni thioredoxin glutathione reductase (TGR), Q962Y6; active = well fitted inhibition curve with a large enough effect; inconclusive = small, poorly fitted or top-dose-only effect; inactive = no such curve, though single readings can be large or run the other way; also: potency is read from the fitted curve at half-maximal effect; % is scaled to controls: 0 for no effect and ±100 for the full control effect; nearly all actives have a fitted effect of over 60% in size
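Kinetic colorimetric format: TGR-catalysed, NADPH-driven DTNB reduction monitored via TNB absorbance. Enzyme dispensed at 20 nM; compound exposure 15 min at room temperature before reaction start.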
Shiga inhibitor: A qHTS for Small Molecule Inhibitors of Shiga Toxin. Vero cells, Shiga toxin protein synthesis inhibition reporter. inhibition, % at 38.7 µM. actives 9.2% (n = 290,000). AID 2315, 2010; in the data active = inhibition mostly above about 28%, no sharp cut-off; inactive = mostly below about 43%; also: 0% is about no effect
Cycloheximide cs: Cycloheximide Counterscreen for Small Molecule Inhibitors of Shiga Toxin | actives 12% (n = 300,000) | max response, % | cell reporter, cycloheximide protein synthesis inhibition counterscreen | AID 2314, 2010; in the data active = max response mostly above about 13%, no sharp cut-off; inactive = mostly below about 14%; also: read at 38.3 µM for the half of the compounds with a filed dose; 0% is about no effect
Active calls of the source: *; u = inconclusive; x = no result given; [ ] = remark or other dose.

SMILES	FMDV antiviral	Sm TGR inh	Shiga inhibitor	Cycloheximide cs
c1ccc2sc(SCSc3nc4ccccc4s3)nc2c1	54.5%	3.7%	29.0	11.2
O=C(Nc1ccc(F)cc1Cl)C1Cc2ccccc2N1C(=O)c1ccccc1 (centres undefined)	-13.7%	-0.5%	x	x
N#Cc1ccc(C(=O)OCCCc2cc3ccccc3c(=O)o2)cc1	32.2%	50.1µM*	x	x
Cc1ccnc(Nc2nc(-c3ccc(F)cc3)cs2)c1	-93.3%	17.9%	99.5*	50.3*
O=C(NC1=NN(c2ccccc2)CC1)Nc1ccccc1F	-6.4%	u	37.0*	34.8*
Nc1ccc2oc(CCc3ccccc3)nc2c1	0.0%	-12.8%	166.5*	47.7*
CCOC(=O)Nc1nnc(-c2ccc(OC)cc2)s1	x	-17.8%	38.5	23.8*
CC(C)CCOc1ccc(Cn2c(=O)oc3ccccc32)cc1	-22.8%	-0.6%	x	x
CCN1CCN(c2c(S(=O)(=O)c3ccc(C)c(C)c3)cnc3cc(OC)c(OC)cc23)CC1	-8.1%	-2.4%	x	x
O=C(CCCn1c(=O)c2cccn2c2ccccc21)Nc1cc(C(F)(F)F)ccc1Cl	-19.8%	2.7%	x	x
CSc1ccc(-c2sc(Nc3ccccc3)n[n+]2-c2ccccc2)cc1	-13.0%	-1.6%	53.2*	35.5*
CSc1ccc(/C=C2\C(=N)N3N=C(CC(=O)N4CCOCC4)SC3=NC2=O)cc1	8.4%	0.9%	-5.5	-1.5
CCC(C)(C)n1nnnc1C(c1ccc2ncccc2c1)N1CCN(c2ccc(O)cc2)CC1 (centres undefined)	-3.6%	50.1µM*	-8.6	0.9
CCCOc1ccc(/C(O)=C2/C(=O)C(=O)N(CCN(C)C)C2c2ccco2)cc1 (centres undefined)	-0.1%	44.7µM*	73.8*	36.8*
CC(C)(C)SCCNC(=O)COc1ccc(Cl)cc1	x	-16.5%	-5.6	11.0*
CCOC(=O)c1ccc(NC2=CC(=O)C(=O)c3ccccc32)cc1	-3.2%	2.3%	23.3	13.5
COc1ccc(C2=NN(C(N)=S)C(c3ccccc3)C2)cc1 (centres undefined)	20.7%	-11.4%	51.3*	31.9*
COc1ccc(OC)c(NC(=O)CCNC(=O)c2ccco2)c1	-7.0%	-3.8%	-4.0	0.6
COC(=O)CN(Cc1ccco1)S(=O)(=O)c1ccccc1	x	22.4µM*	-0.7	1.2
CCOCCCn1c(SCC(=O)Nc2ccccc2OC)nc2c(oc3ccccc32)c1=O	u	10.0%	x	x
CN(Cc1ccccc1)C(=O)N[C@@H](Cc1ccccc1)C(=O)O	-16.8%	0.9%	-5.7	-2.0
O=c1[nH]c(=S)[nH]c(O)c1/C=C1/C=c2ccccc2=N1	25.1µM*	u	-5.2	0.4
Cc1cc(=O)[nH]c(NN=C2CCCCC2C)n1 (centres undefined)	-4.5%	x	x	x
COc1ccc(C2=C(C)C(=O)N(Cc3ccc(C(=O)Nc4cc(C)ccc4C)cc3)S2(=O)=O)cc1	u	-15.8%	x	x
Cc1ccc(-c2nc3ccccc3[nH]2)cc1NC(=O)c1sc2cc(Cl)ccc2c1Cl	22.1%	2.8%	54.2	19.9*
SMILES	FMDV antiviral	Sm TGR inh	Shiga inhibitor	Cycloheximide cs
CCCNS(=O)(=O)c1ccc(OCC(=O)Nc2ccccc2F)cc1	5.8%	-1.0%	11.3	12.5
Cc1cccc(C)c1NC(=O)Cn1cc(S(=O)(=O)Cc2ccc(F)cc2)c2ccccc21	-10.2%	-3.4%	x	x
O=C(NCc1nnc2n1CCN(Cc1cc3c(cc1Cl)OCO3)CC2)c1cccc(F)c1	-10.5%	x	x	x
CCCCOc1ccc(C2c3c(oc4ccccc4c3=O)C(=O)N2c2nc(C)c(C(=O)OCC)s2)cc1OC (centres undefined)	-20.3%	1.3%	x	x
COc1ccc(CN2C(=O)NC(=O)/C(=C\c3cc(OC)c(OC)c(OC)c3)C2=O)cc1	-8.1%	12.6µM*	16.8	-4.1
CN(C)CCCN1C(=O)C(=O)/C(=C(/O)c2ccc3c(c2)OCCO3)C1c1ccco1 (centres undefined)	x	-20.4%	-3.3	1.3
Cc1cc(C(=O)CSc2nc3ccccc3c(=O)[nH]2)c(C)n1C	28.4%	u	132.5*	33.7*
O=C(COC(=O)c1ccccc1Br)NCCc1ccc(F)cc1	40.9%	-1.0%	-9.2	30.8*
CC(=O)c1cccc(NC(=O)CCCSc2nc(-c3ccco3)cc(C(F)(F)F)n2)c1	2.9%	1.3%	x	x
CCc1ccc(NC(=O)Cn2cccc2)cc1	13.0%	-2.6%	66.2	24.6*
CC(C)(C)c1ccc(Oc2ccc(NC(=O)c3cccs3)cn2)cc1	12.6µM*	-0.6%	1.9	8.7
COc1cc(CNc2ncn[nH]2)ccc1OCC(=O)NC(C)(C)C	6.0%	1.6%	17.6	8.1
CCn1cc(-c2csc(N)n2)c(C)n1	18.3%	0.0%	14.2	10.9
